# Reference: PubChem BioAssay AID624305 (National Center for Advancing Translational Sciences (NCATS), 2012)
# Records with an inconclusive call do not appear. The source made the active and inactive calls. Calls follow the shape of the dose curve; as a rule, active = well fitted activation curve with a large enough effect; inconclusive = small, poorly fitted or top-dose-only effect; inactive = no such curve, though single readings can be large or run the other way.
# Experiment: qHTS assay for re-activators of p53 using a Luc reporter: Hit Validation; also: nearly all actives have a fitted effect of over 75% in size; as to activation: 0% is about no effect
# Settings: p53-responsive luciferase reporter cells, luminescence, H1299 line expressing heat-sensitive Ala138Val p53; series mostly up to 46.1 µM; activation: at the top concentration
# In short: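 H1299 (p53-null) cells stably carrying p53-A138V and a BP100-luciferase reporter, 1000 cells/well, treated 24 h at 37 deg C. Compounds at several concentrations, 1:5 dilution; nocodazole control; luminescence read after 10 min with detection reagent.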
# Potency is read from the fitted curve at half-maximal effect.
Compound,activation,Potency
CCCCC(=O)N1CCCC(C)C1 (stereo not given),-10.4% (inactive),
O=[N+]([O-])c1ccc(NC(=S)NCCc2ccc(F)cc2)cc1,-18.8% (inactive),
Cc1cc(C(=O)N2CCN(c3ccccc3Cl)CC2)c(C)o1,,29.1 µM (active)
CCCN1C(=O)SC(CC(=O)Nc2ccccc2C)C1=O (stereo not given),12.4% [at 9.22 µM] (inactive),
CC1CCCN(C(=O)CN2C(=O)c3ccccc3S2(=O)=O)C1 (stereo not given),,23.1 µM (active)
COc1ccc(CCNC2CCC(c3ccccc3)CC2)cc1 (stereo not given),-6.77% (inactive),
Fc1cccc(NCc2cn3ccccc3n2)c1,,3.26 µM (active)
Cc1ccc(C(=O)N2CC(=O)Nc3ccc(F)cc3C2c2ccc(F)cc2)cc1[N+](=O)[O-] (stereo not given),-19.3% (inactive),
Cc1cccc(Nc2nc(N3CCOCC3)nc(N3CCOCC3)n2)c1,35.9% (inactive),
O=c1[nH]c2ccc(N/C(=N/S(=O)(=O)c3ccccc3)c3ccccc3)cc2[nH]1,30.2% (inactive),
CC(C)NC(=S)N1CCN(S(C)(=O)=O)CC1,-7.81% (inactive),
CCN(CC)C(=O)CNC(=S)N(CCCN1CCOCC1)Cc1cccs1,-10.4% (inactive),
Cc1cccc(NC(=S)NC(=O)C2CC2)c1,40.1% (inactive),
CC(C)(C)c1ccc(/C=C2\SC(=O)N(CCNC(=O)c3cccc(S(=O)(=O)N4CCOCC4)c3)C2=O)cc1,,1.84 µM (active)
O=C(NNC(=O)c1cccnc1SCc1cccc([N+](=O)[O-])c1)c1ccccn1,31.8% (inactive),
Cn1c(CCN2CCCCC2)nc2cc(NC(=O)Nc3ccccc3)ccc21,10.4% (inactive),
CCOc1ccc(S(=O)(=O)c2c(C(=O)c3ccc(C)cc3)cnc3cc4c(cc23)OCCO4)cc1,-37% (inactive),
CNc1ccc(/C=C/C(=O)c2ccc(C)cc2)cc1[N+](=O)[O-],15.1% (inactive),
Cc1cnc(C(=O)OCC(=O)Nc2ccc(OCc3ccccc3)cc2)cn1,,18.4 µM (active)
Cc1ccc2nc(-c3ccc(NC(=O)COC(=O)c4cncc(Br)c4)cc3)sc2c1,,0.146 µM (active)
